Source: PubChem BioAssay (National Center for Advancing Translational Sciences (NCATS))
IL1B secr inh – qHTS for Inhibitors of Inflammasome Signaling: IL-1-beta AlphaLISA Primary Screen. AID 743279, 2014. THP-1 LPS/ATP IL-1B secretion, AlphaLISA, 16 h; hits give low values. actives 4.7% (n = 360,000). activity change, % at 57.5 µM; in the data active = activity change below about -50%; inconclusive = mostly about -30% to -49%
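THP-1 cells pretreated 1 hr with compounds (up to 57.5 uM final), then stimulated with LPS (250 ng/mL final) plus ATP (1.25 mM final); secreted IL-1B measured by AlphaLISA after 16 hr, decreased signal indicating inhibition.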
TDP1 cell noCPT – qHTS for Inhibitors of human tyrosyl-DNA phosphodiesterase 1 (TDP1): qHTS in cells in absence of CPT; DT40 Tdp1-/- hTDP1 cells, no CPT, ATP luminescence, 48 h; Potency, µM (doses to about 46.2 µM), for the others: top-dose activity change, negative = growth inhibition, most hits filed as inhibitors; actives 15% (n = 420,000); AID 686978, 2013; note: potency is the fitted concentration of half-maximal effect; nearly all actives have a fitted effect of over 55% in size
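Seeded 400 DT40-hTDP1 cells/well (vehicle DMSO, no 20 nM CPT); pinned compounds; ≥48 hr at 37 °C; CellTiter-Glo luminescence as viability measure.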
TDP1 cell CPT – qHTS for Inhibitors of human tyrosyl-DNA phosphodiesterase 1 (TDP1): qHTS in cells in presence of CPT; actives 12% (n = 420,000); chicken DT40 Tdp1-/-;hTDP1 cells + 20 nM CPT, ATP luminescence, 48 h; Potency, µM (top dose mostly 46.2 µM), for inactives: at the top dose activity change, negative = growth inhibition, hits mostly inhibitors; AID 686979, 2013; note: potency is the fitted concentration of half-maximal effect; nearly all actives have a fitted effect of over 55% in size
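Cell growth measured by CellTiter-Glo luminescence after a minimum 48 h, 37 C compound exposure with 20 nM CPT in Tdp1-knockout DT40 cells stably expressing hTDP1, seeded 400/well; qHTS titration format.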
HT1080 IDH1KD tx – qHTS for induction of synthetic lethality in tumor cells producing 2HG: qHTS for the HT-1080-IDH1KD cell line; HT-1080 IDH1 knockdown viability, ATP luminescence, 48 h; Potency, µM (series often up to 46.1 µM), inactives show at the highest dose activity, negative = toxicity, most hits filed as cytotoxic; actives 2% (n = 360,000); AID 686971, 2013;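 note: potency is the fitted concentration of half-maximal effect; 0% = DMSO wells and -100% = cell-free medium wells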
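Luminescent ATP read-out (CellTiter-Glo, 10 min at room temperature) after 48 h compound exposure at 37 °C gave viability of IDH1-knockdown HT-1080 cells. Activity was normalised to DMSO and cell-free wells, then fitted as concentration-response curves.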
HT1080-NT tox – qHTS for induction of synthetic lethality in tumor cells producing 2HG: qHTS for the HT-1080-NT fibrosarcoma cell line; actives 1.6% (n = 360,000); HT-1080-NT fibrosarcoma viability, CellTiter-Glo ATP luminescence, 48 h; Potency, µM (top dose mostly 46.1 µM), for inactives: at the highest dose activity, negative = less viability, most hits filed as cytotoxic;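 note: NT is the 2HG producing partner of a matched IDH1 knockdown line; potency is the fitted concentration of half-maximal effect; 0% = DMSO-treated cells and -100% = media-only wells without cells; nearly all actives have a fitted effect of over 55% in size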
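Luminescent CellTiter-Glo readout after 48 hours of compound exposure at 37 degrees C defined viability of HT-1080-NT cells. Activity was normalized to DMSO wells and cell-free media wells; concentration-response curves were fitted and assigned curve classes.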
An asterisk follows results filed as active; ? = inconclusive; · = no result given; [ ] = remark or other dose. Sampled rows, rich in hits. Any-hit rate of the full collection: about 19%. Unless noted, calls come from the whole dose curve; as a rule, active = well fitted curve in the direction sought with a large enough effect; inconclusive = small, poorly fitted or top-dose-only effect, or another doubt; inactive = no such curve, though single readings can be large; an effect the other way counts as inactive or inconclusive. Unless noted, % is set by controls: 0 for no effect and ±100 for the full control effect.

SMILES	IL1B secr inh	TDP1 cell noCPT	TDP1 cell CPT	HT1080 IDH1KD tx	HT1080-NT tox
COc1cc(NS(=O)(=O)c2ccc(NC(=O)c3cccs3)cc2)nc(OC)n1	29	30%	3%	5%	-12%
c1ccc(CN2CCC(N3CCN(Cc4ccc5c(c4)OCO5)CC3)CC2)cc1	-27	18µM*	?	7%	4%
CCOc1ccc(NC(=O)CC2C(=O)N(c3ccccc3)C(=O)N2CCc2sccc2C)cc1 (centres undefined)	·	18µM*	15µM*	·	·
Cc1c(NC(=S)NC(=O)c2ccc(-c3ccc(Cl)cc3)o2)cccc1C(=O)O	26	5%	3%	-6%	-25%
Cc1cccc(C)c1NC(=O)CN(C)C(=O)[C@H](C)NC(=O)c1ccco1	8	1%	-12%	-6%	-4%
CCN(CC)C(=O)c1c(Cl)nc(C)c([N+](=O)[O-])c1C	7	-15%	3%	16%	11%
CCN(CC)CCCNC(=O)c1cc(-c2ccc(Cl)cc2)on1	-18	23µM*	?	?	?
Cc1nnc2sc(-c3ccncc3)nn12	0	0%	9%	3%	0%
O=C(O)C1CCCCC1C(=O)Nc1cccc2ccccc12 (centres undefined)	34	8.2µM*	16µM*	0%	3%
Fc1ccc(CNc2nc(-c3ccc(Cl)cc3)cc(C(F)(F)F)n2)cc1	·	18µM*	23µM*	·	·
Cc1ccc(CNC(=O)c2ccc(CSCc3c(F)cccc3Cl)o2)cc1	·	-14%	-30%	·	·
CCOc1ccc(OCC(=O)OC(C)C(=O)NC2CCCC2)cc1 (centres undefined)	0	20%	15%	7%	7%
Cc1sc2ncnc(N/N=C/c3ccccc3O)c2c1C	62	3.3µM*	3.7µM*	?	?
O=C1COc2ccc(C(=O)COC(=O)c3cc(S(=O)(=O)N4CCOCC4)ccc3F)cc2N1	-70*	-5%	12%	3%	0%
O=C(NC1CCCc2ccccc21)c1cn2ccccc2n1 (centres undefined)	13	?	-11%	2%	3%
O=C(CSc1nnc(CNc2ccc(F)cc2)n1-c1ccccc1)N1CCOCC1	16	?	-7%	2%	2%
Cc1ncc(CN2CCCC(C(=O)Nc3ccc(-c4cccc(F)c4)cc3)C2)s1 (centres undefined)	?	?	?	1%	-14%
CCOc1ccc(NC(=O)c2sc3nc4c(cc3c2N)CCCCCC4)cc1	·	?	8.2µM*	·	·
O=C(c1c(F)cccc1F)N(Cc1cccs1)C1CCCC1	-9	9.2µM*	12µM*	-14%	4%
COC(=O)c1nnn(-c2nc(N(C)C)nc(N(C)C)n2)c1C	-15	-14%	-11%	20%	27%
Cc1cccc(Nc2ncnc3onc(-c4ccc(F)cc4)c23)c1C	12	?	?	-9%	23%
Cc1ccc(C)c(CN2C(=O)c3ccccc3S(=O)c3ccc(C(=O)NCCCN4CCCC4)cc32)c1 (centres undefined)	-14	?	?	?	?
CC(C)Cc1ccc(C(C)C(=O)Nc2ccc(O)cc2)cc1 (centres undefined)	3	13µM*	23µM*	-10%	-17%
O=C(NCCN1C(=O)S/C(=C\c2ccc(Cl)cc2Cl)C1=O)C1=COCCO1	?	12µM*	15µM*	?	?
CCOc1ccc(CC(=O)NCc2ccc3c(c2)CCN3C(=O)c2ccccc2)cc1OCC	·	?	16µM*	·	·
SMILES	IL1B secr inh	TDP1 cell noCPT	TDP1 cell CPT	HT1080 IDH1KD tx	HT1080-NT tox
Fc1ccccc1NC(=S)N(CCN1CCCCC1)Cc1ccco1	-3	-6%	6%	3%	6%
COc1ccc(-c2cc(C(=O)N(C)Cc3cccc(OC)c3OC)c3ccccc3n2)cc1OC	-10	15µM*	21µM*	-26%	-22%
Cc1cc(=O)n2[nH]c(=O)c(N=Nc3ccccc3)c2[nH]1	19	?	-21%	-1%	-20%
CC1Cc2ccccc2N1C1=CC(=O)CCC1 (centres undefined)	85	5.8µM*	7.3µM*	-2%	-12%
COc1ccc(-c2noc(-c3ccc(NCCc4ccccc4)c([N+](=O)[O-])c3)n2)cc1	·	-7%	-3%	·	·
CCOc1ccc(Nc2nc(NCCN3CCOCC3)nc(OC)n2)cc1	-3	-22%	-6%	-1%	-1%
COc1cc(COc2ccc3c(C)c(Cc4ccccc4)c(=O)oc3c2C)cc(OC)c1OC	38	18µM*	21µM*	?	-1%
Cc1ccccc1/C(=N\S(=O)(=O)c1ccc(Br)cc1)Nc1ccccc1	-6	15µM*	?	-14%	-18%
Cc1ccccc1OCC(=O)Nc1ccccc1C(=O)NC1CC1	-5	21µM*	?	-10%	-12%
O=C(C1CCN(S(=O)(=O)c2cccs2)CC1)N1CCN(c2ccccc2F)CC1	·	?	-11%	·	·
COc1ccc([C@H]2CC(=O)C=C(c3cc(C)ccc3OC)C2)cc1	-8	6.5µM*	4.1µM*	?	?
COc1ccc(N=CC2CCCCC2=O)c([N+](=O)[O-])c1 (centres undefined)	-85*	?	?	0%	-4%
O=[N+]([O-])c1cccc(-c2nnc3ccc4ccccc4n23)c1	15	13µM*	16µM*	0%	1%
COc1ccc(NS(=O)(=O)c2cc(OC)ccc2NC(=O)c2cc(C)oc2C)cc1	41	2.6µM*	5.2µM*	5.8µM*	5.8µM*
O=C(/C=C/c1ccccc1)Nc1cccc(C(=O)NCCc2ccccc2)c1	4	?	?	?	-16%
COc1ccccc1S(=O)(=O)N(C)C[C@@H]1OCc2cn(nn2)CCCC(=O)N([C@@H](C)CO)C[C@H]1C	26	-5%	-19%	3%	4%
COc1ccc(N2CCN(C(=O)CN(c3cccc(OC)c3)S(=O)(=O)c3ccccc3)CC2)cc1	-13	15µM*	21µM*	6%	-2%
O=C(COC(=O)c1ccccc1Sc1ccc(C(F)(F)F)cc1[N+](=O)[O-])NC(=O)NC1CCCC1	1	?	?	-6%	-12%
